In PubChem BioAssay:
Results filed as inconclusive are left out. Calls of active or inactive are those of the source.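 How the source made its calls, unless noted: active means normalized viability below 100% at a tested concentration; inactive means the rest.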

What was measured:
[1] = growth inhibition of DIPG glioma cells, dose response, cell-based, SU-DIPG-XIII, MIPE5.0, CellTiter-Glo, qHTS (AID 1347064; cut-off not given, nearly all actives have AC50 up to about 23 µM;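 on AC50: cells exposed to compound for 48 hours before the viability read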); settings: SU-DIPG-XIII viability, CellTiter-Glo ATP luminescence
[2] = SU-DIPG-XXV glioma cell viability, MIPE5.0 library, qHTS (AID 1347068; cut-off not given, nearly all actives have IC50 up to about 30 µM)
[3] = sensitizers of A549 cells to miR-34 induction, primary screen, imaging, A549 dox-inducible miR-34, nuclei and caspase counts (AID 1347080;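 active means compounds whose cell count with miR-34 switched on is under 0.7 times the count with it off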); settings: A549 miR-34 inducible, Hoechst nuclei count, 48 h
[4] = modifiers of HSF1 nuclear foci, imaging, Selleck Cancer Library (AID 1347162; in the data active means plate-normalised HSF1 focus index below about 0.46); settings: human cells, at 10 µM; SSMD: measured here: HSF1 foci SSMD mean; cell count: measured here: cell number; plate-normalised HSF1 focus index: stronger effect = lower value
[5] = survival rescue of mitochondrial mutant cells in low glucose, primary screen, MELAS cybrids, Rieske KO mouse fibroblasts, CellTiter-Glo (AID 1508586;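 active means mean z-score across replicates of 1.96 or higher in either the MELAS or the Rieske mutant cell line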;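 further: z relative to plate mean and SD of compound and empty wells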)
[6] = ovarian cancer cell viability with rucaparib, profiling panel, oncology-focused library, rucaparib conditional (AID 1508598); settings: patient-derived ovarian cancer cells, CellTiter-Glo viability, 144 h, stronger effect = lower value
[7] = viability loss in pontine glioma line – cell-based, SU-DIPG-XXV, MIPE5.0, CellTiter-Glo, qHTS, dose response (AID 1347065; cut-off not given, nearly all actives have AC50 up to about 26 µM;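 further: cells exposed to compound for 48 hours before ATP readout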); settings: CellTiter-Glo ATP luminescence
[8] = JHH-DIPG-1 glioma cell viability, MIPE5.0 library, CellTiter-Glo luminescence, qHTS (AID 1347067; cut-off not given, nearly all actives have AC50 up to about 26 µM;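 further: cells exposed to compound for 48 hours before readout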); settings: JHH-DIPG-1 glioma viability, CellTiter-Glo ATP luminescence
[9] = stronger effect = lower value, cell number ratio, induced over uninduced
[10] = measured here: relative caspase fold change +Dox/-Dox
[11] = measured here: total cells with miR-34 induction, stronger effect = lower value
[12] = measured here: total cells without miR-34 induction
[13] = MELAS cybrid survival, CellTiter-Glo 48 h, stronger effect = higher value
[14] = Rieske KO mouse fibroblast survival, CellTiter-Glo 72 h

CCc1cc(Nc2nccc(-c3c(-c4ccc(OC)c(C(=O)Nc5c(F)cccc5F)c4)nc4ccccn34)n2)c(OC)cc1N1CCC(N2CCN(S(C)(=O)=O)CC2)CC1
2.41: SSMD [4]
1.23: fold change [3, 10]
0.793: z-score [5, 14]
6190: cell count [3, 11]
active: AC50 [1] 5.25 µM | viability ([6]; at 0.000305 µM, OCI-P5x cells, with rucaparib 20 µM, 100% = cells with rucaparib alone) 97.3% | viability ([6]; at 0.00122 µM, OCI-P5x cells, with rucaparib 20 µM, 100% = cells with rucaparib alone) 99.8% | viability ([6]; at 0.00488 µM, OCI-P5x cells, with rucaparib 20 µM, 100% = cells with rucaparib alone) 98.3% | viability ([6]; at 0.00488 µM, OCI-P5x cells, without rucaparib) 98.5% | viability ([6]; at 0.0781 µM, OCI-P5x cells, with rucaparib 20 µM, 100% = cells with rucaparib alone) 93.1% | viability ([6]; at 1.25 µM, OCI-P5x cells, with rucaparib 20 µM, 100% = cells with rucaparib alone) 97.9% | viability ([6]; at 1.25 µM, OCI-P5x cells, without rucaparib) 88.3% | viability ([6]; at 5 µM, OCI-P5x cells, with rucaparib 20 µM, 100% = cells with rucaparib alone) 92.9% | viability ([6]; at 5 µM, OCI-P5x cells, without rucaparib) 90.5%
6540: cell count [3, 12]
inactive: outcome [2] | fold change [3, 9] 0.946 | plate-normalised HSF1 focus index [4] 1.12 | z-score [5, 13] 0.319 | viability ([6]; at 0.000305 µM, OCI-C5x cells, with rucaparib 10 µM, 100% = cells with rucaparib alone) 118% | viability ([6]; at 0.000305 µM, OCI-C5x cells, without rucaparib) 127% | viability ([6]; at 0.000305 µM, OCI-P5x cells, without rucaparib) 105% | viability ([6]; at 0.00122 µM, OCI-C5x cells, with rucaparib 10 µM, 100% = cells with rucaparib alone) 112% | viability ([6]; at 0.00122 µM, OCI-C5x cells, without rucaparib) 120% | viability ([6]; at 0.00122 µM, OCI-P5x cells, without rucaparib) 104% | viability ([6]; at 0.00488 µM, OCI-C5x cells, with rucaparib 10 µM, 100% = cells with rucaparib alone) 116% | viability ([6]; at 0.00488 µM, OCI-C5x cells, without rucaparib) 121% | viability ([6]; at 0.0195 µM, OCI-C5x cells, with rucaparib 10 µM, 100% = cells with rucaparib alone) 112% | viability ([6]; at 0.0195 µM, OCI-C5x cells, without rucaparib) 119% | viability ([6]; at 0.0195 µM, OCI-P5x cells, with rucaparib 20 µM, 100% = cells with rucaparib alone) 102% | viability ([6]; at 0.0195 µM, OCI-P5x cells, without rucaparib) 103% | viability ([6]; at 0.0781 µM, OCI-C5x cells, with rucaparib 10 µM, 100% = cells with rucaparib alone) 122% | viability ([6]; at 0.0781 µM, OCI-C5x cells, without rucaparib) 132% | viability ([6]; at 0.0781 µM, OCI-P5x cells, without rucaparib) 100% | viability ([6]; at 0.313 µM, OCI-C5x cells, with rucaparib 10 µM, 100% = cells with rucaparib alone) 174% | viability ([6]; at 0.313 µM, OCI-C5x cells, without rucaparib) 152% | viability ([6]; at 0.313 µM, OCI-P5x cells, with rucaparib 20 µM, 100% = cells with rucaparib alone) 103% | viability ([6]; at 0.313 µM, OCI-P5x cells, without rucaparib) 103% | viability ([6]; at 1.25 µM, OCI-C5x cells, with rucaparib 10 µM, 100% = cells with rucaparib alone) 178% | viability ([6]; at 1.25 µM, OCI-C5x cells, without rucaparib) 174% | viability ([6]; at 5 µM, OCI-C5x cells, with rucaparib 10 µM, 100% = cells with rucaparib alone) 176% | viability ([6]; at 5 µM, OCI-C5x cells, without rucaparib) 196%
6760: cell count [4]

Nc1nc(-c2nn(Cc3ccccc3F)c3ncccc23)ncc1C1CC1
active: AC50 [1] 11.8 µM
inactive: outcome [2]

CC(C)[C@@H](CS(=O)(=O)C(C)C)N1C(=O)[C@@](C)(CC(=O)O)C[C@H](c2cccc(Cl)c2)[C@H]1c1ccc(Cl)cc1
active: AC50 [7] 18.6 µM | AC50 [8] 23.5 µM

COc1cc2ncnc(Nc3cccc(Cl)c3F)c2cc1OC(=O)N1CCN(C)C[C@H]1C
inactive: outcome [1] | outcome [2]

Cc1nn(C)c2c1C(c1ccc(C(F)(F)F)cc1)C(C#N)=C(N)O2 (configuration not stated)
inactive: outcome [1] | outcome [2]

Cc1cc(C)c2c(c1)[C@@H](N(Cc1cc(C(F)(F)F)cc(C(F)(F)F)c1)c1nnn(C)n1)CCCN2CC1CCC(C(=O)O)CC1 (some centres not stated)
inactive: outcome [2] | fold change [3, 9] 0.938 | z-score [5, 13] -0.009
7380: cell count [3, 12]
6920: cell count [3, 11]
0.636: fold change [3, 10]
active: AC50 [1] 20.9 µM
-0.0411: z-score [5, 14]

C[C@H]1CNCCCN1S(=O)(=O)c1cccc2cncc(F)c12
inactive: outcome [1] | outcome [8] | outcome [2]
